Bioassay records deposited in PubChem BioAssay by Emory University Molecular Libraries Screening Center.
14-3-3g Raf = 14-3-3 gamma protein interaction modulation | 160,000 tested, 0.19% active | AID 422 | inhibition, % at 40 µM | P61981 | FP, 14-3-3gamma / TMR-pS259-Raf peptide binding; in the data active means inhibition above about 30%
Target sequence (P61981 whole entry, looked up): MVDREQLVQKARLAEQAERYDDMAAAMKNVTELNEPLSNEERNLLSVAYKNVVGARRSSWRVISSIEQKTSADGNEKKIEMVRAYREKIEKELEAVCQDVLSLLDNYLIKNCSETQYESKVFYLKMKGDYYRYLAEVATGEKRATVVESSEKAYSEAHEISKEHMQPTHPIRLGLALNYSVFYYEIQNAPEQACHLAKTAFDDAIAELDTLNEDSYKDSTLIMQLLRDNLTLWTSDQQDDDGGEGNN
Numbers stand for hits; - = inactive; + = active, no number; ! = repeats disagree. The full list was thinned out, with hits kept by preference.

SMILES	14-3-3g Raf
CC(C)(C)n1cnc2cc(NCc3ccccn3)ccc21	32
COc1ccc(CCC(=O)Nc2ccc(-c3noc(-c4ccccc4OC)n3)cc2)cc1	-
CCCCCn1c2ccccc2c2nc3ccccc3nc21	-
Cc1nn(C(=O)NC2CCCCC2)c(C)c1Cl	-
COC(=O)c1ccc(C(=O)OC)c(NC(=O)c2ccc(OC)cc2OC)c1	-
COc1ccc(OC)c(S(=O)(=O)Nc2ccc(C(C)=O)cc2)c1	-
CC(=O)N1c2ccc(S(=O)(=O)CCC(=O)Nc3cc(C)ccc3C)cc2CC1C (stereo not drawn)	34
CCc1ccc(C2=CC(c3cccc(C)c3)n3nnnc3N2)cc1 (stereo not drawn)	-
COc1ccc(NC(=O)c2c(NC(=O)c3ccco3)sc(-c3ccccc3)c2C)cc1	-
CC(=O)Oc1ccc(OC(C)=O)c(C2=C3C(=O)N(CCc4ccccc4)CC(=O)N3CCC2)c1	-
Cc1ccc(-n2c(SCC(N)=O)nc3c(sc4cccc(F)c43)c2=O)cc1	-
N#Cc1c(NC(=O)CSc2nnc3sc4ccccc4n23)sc2c1CCC2	-
CC(C)(C)n1cnc2cc(NCc3ccncc3)ccc21	-
CCC(=O)N1c2ccccc2NC2=C(C(=O)CC(C)(C)C2)C1c1ccc(-c2ccc([N+](=O)[O-])cc2Cl)o1 (stereo not drawn)	-
CN(C(=O)Cn1c(=O)n(Cc2ccco2)c(=O)c2ccccc21)C1CCCCC1	-
COc1ccc(C(=O)Oc2ccc(C(C)=O)cc2)c(OC)c1	38
COC(=O)Cn1c2ccccc2c2nc3ccccc3nc21	-
O=C(Nc1ccccc1F)c1cc(-c2ccc(Cl)s2)nc2ccccc12	-
O=C1c2cccc3c(NCCO)ccc(c23)C(=O)N1c1ccccc1	195.8
O=C(c1ccco1)N1CCN(S(=O)(=O)c2ccc3ccccc3c2)CC1	-
COc1ccccc1C1C=C(c2ccc(Br)cc2)Nc2nnnn21 (stereo not drawn)	-
CC1(C)CC(=O)C2=C(C1)N(Cc1ccccc1)C1=C(C(=O)CC(C)(C)C1)C2c1ccc(O)cc1	-
CC(=O)N1CCc2cc(Br)cc(S(=O)(=O)N3CCC(C(=O)Nc4ccccc4Cl)CC3)c21	-
CC(=O)OCCNc1ccc2noc3c2c1C(=O)c1ccccc1-3	+
O=C(Nc1ccc(S(=O)(=O)Nc2nccc(C=Cc3ccc(Cl)cc3)n2)cc1)c1ccccc1	-
SMILES	14-3-3g Raf
Cc1cc(Br)ccc1N=Cc1c(O)ccc2ccccc12	-
Cc1ccccc1-c1nc2cc(N=Cc3cc(Cl)cc([N+](=O)[O-])c3O)ccc2o1	-
O=C1c2ccccc2-c2onc3ccc(NCCCn4ccnc4)c1c23	-
O=C(c1ccc2c(=O)n(-c3cccc(C(F)(F)F)c3)c(=S)[nH]c2c1)N1CCc2ccccc2C1	-
CC(=O)N1CCc2cc(S(=O)(=O)NCCN3CCN(c4ccccc4)CC3)ccc21	-
CCCCOC(=O)c1cccc(N2C(=O)c3ccc(Br)cc3C2=O)c1	-
Clc1ccccc1C1C=C(c2cccs2)Nc2nnnn21 (stereo not drawn)	-
C=CCC1C=CCC(CC=C)N1CCO (stereo not drawn)	105.5
O=C(Nc1cc(N=Cc2cc(Cl)ccc2O)ccc1Cl)c1ccccc1	-
CC(C)(C)C#CC(=O)C#CC(C)(C)C	-
COc1ccc(CN2C(=O)CC(C(=O)Nc3ccc(OC)cc3)SC2=Nc2ccccc2)cc1 (stereo not drawn)	-
CCOc1ccc(C(=O)Nc2c3c(nn2-c2cccc(C)c2C)CS(=O)(=O)C3)cc1OCC	-
C=CCNC(=O)c1c(NC(=O)c2ccccc2Cl)sc2c1CCCC2	-
CSc1nnc2c3cc(F)ccc3n(Cc3ccccc3)c2n1	113
Cc1cccc(C2C=C(c3ccc(Br)s3)Nc3nnnn32)c1 (stereo not drawn)	48.1
CCOC(=O)C1=C(C)NC2=C(C(=O)CC(C)(C)C2)C1c1ccccn1 (stereo not drawn)	-
Clc1ccc(-c2nc3ncccn3c2Nc2ccc3c(c2)OCO3)cc1	-
OC(CN1CCCCC1)CN(c1ccccc1)c1ccccc1 (stereo not drawn)	-
CCN1C(=O)c2ccc(S(=O)(=O)N3CCCCCC3)c3cccc1c23	-
CCOC(=O)c1ccc(NC(=O)c2oc(=O)c3ccccc3c2-c2ccc(C)cc2)cc1	-
COc1ccc(COC(=O)C2=C(C)NC3=C(C(=O)CC(c4cccs4)C3)C2c2cccc(O)c2)cc1 (stereo not drawn)	-
COC(=O)C1=CN(C)C=C(C(=O)OC)C1c1cccc(C)c1	-
COc1cccc2cc(C(=O)C[n+]3ccc(N(C)C)cc3)c(=O)oc12	-
Cc1ccc2cc3cc(C(=O)NCCCN4CCN(C)CC4)oc3nc2c1	65.8
